{
  "source": "PubChem BioAssay AID2061306",
  "about": "(National Center for Advancing Translational Sciences (NCATS), 2025)",
  "note": "Records with an inconclusive call do not appear. Calls of active or inactive are those of the source. Calls follow the shape of the dose curve; as a rule, active = well fitted inhibition curve with a large enough effect; inconclusive = small, poorly fitted or top-dose-only effect; inactive = flat fitted curve, though single readings scatter.",
  "data": [
    {"assay": "Identification of antibody-drug conjugate (ADC) payloads which are substrates of ATP-binding cassette drug efflux transporters: ABCB1-HEK293-pcDNA cell line", "conditions": "HEK293 empty-vector (pcDNA) control viability, CellTiter-Glo, 48 h", "description": "Antibody-drug conjugates (ADCs) feature an antibody recognizing a specific protein joined to a potent toxic payload. Numerous antibody-drug conjugates have received FDA approval; however, clinical resistance arises. Resistance mechanisms include decreased expression or mutation of the antibody target, impaired payload release, or increased expression of ATP-binding cassette (ABC) efflux transporters associated with multidrug resistance. We therefore sought to characterize the interaction of ABC multidrug transporters with ADC payloads. We performed a high-throughput screen with 27 common ADC payloads using cells lines expressing ABC transporters P-glycoprotein (P-gp, encoded by ABCB1) or ABCG2 (encoded by ABCG2). Confirmatory assays were also performed using cells transfected to express P-gp, ABCG2, or MRP1 (encoded by ABCC1). Several commonly used ADC payloads were substrates of P-gp, including calicheamicin gamma1, monomethyl auristatin E, DM1, and DM4. All the pyrrolobenzodiazepines tested - SJG136, SGD-1882, SG2057, and SG3199 - were substrates of P-gp, ABCG2, and MRP1. […] These findings highlight the risk of transporter-mediated resistance with certain ADC payloads and underscore the importance of selecting payloads that evade ABC transporter recognition in future ADC development.\nHEK-293 cells were transfected with empty vector (pcDNA) or vector containing the human ABCB1 (MDR-19), ABCG2 (R-5), or ABCC1 gene (MRP1) and were maintained in EMEM with 2 mg/mL G418 added to maintain transporter expression. The HeLa derivative KB-3-1 and the P-gp overexpressing KB-8-5-11 subline were maintained in DMEM; KB-8-5-11 additionally received 100 ng/mL colchicine. H460 parental cells were obtained from the Division of Cancer Treatment and Diagnosis Tumor Repository, National Cancer Institute at Frederick, MD and were cultured in RPMI. The ABCG2 expressing subline H460 MX20 was generated by selecting H460 cells in 20 nM mitoxantrone. Media in all cases was supplemented with 10% FBS and 1% penicillin-streptomycin. We explored 27 common ADC payloads, in two orthogonal, paired cell line sets-a drug selected and transfected set for each transporter--to identify substrates of the ABC transporters P-gp and ABCG2. Compounds were sourced from Levena Biopharma (San Diego, CA), Selleck Chem (Houston, TX), ChemieTek (Indianapolis, IN), or Microsource Discovery Systems (Gaylordsville, CT). Screening was performed as previously described. Briefly, cells were plated at a density of 500 cells/well in 1536 well plates with compounds added using a 1536-head pin tool (Kalypsys, San Diego CA). Cells were incubated with cytotoxic drugs and processed with CellTiter Glo reagent (Promega, Madison, WI) to determine viability after 48 hours. […]", "values": [
      {"compound": "COc1cccc2c1C(=O)c1c(O)c3c(c(O)c1C2=O)C[C@@](O)(C(=O)CO)CC3OC1CC(N2CCOC(OC)C2)C(O)C(C)O1", "note": "(some centres undefined)", "Potency": "1.7 nM (active)"},
      {"compound": "CC[C@H](C)[C@H](NC(=O)[C@H]1CCCCN1C)C(=O)N(C)[C@H](C[C@@H](OC(C)=O)c1nc(C(=O)N[C@@H](Cc2ccccc2)C[C@H](C)C(=O)O)cs1)C(C)C", "Potency": "1.3 nM (active)"},
      {"compound": "COc1cc2cc(C(=O)N3C[C@@H](CCl)c4c3cc(O)c3ccccc43)[nH]c2c(OC)c1OC", "Potency": "1.5 nM (active)"},
      {"compound": "CC[C@@]1(O)C(=O)OCc2c1cc1n(c2=O)Cc2cc3ccccc3nc2-1", "Potency": "11.8 nM (active)"}
    ]}
  ]
}
